Measurements: PubChem BioAssay (NCATS)
Results filed as inconclusive are left out. Activity calls are given as the source filed them. Unless noted, calls follow the shape of the dose curve; as a rule, active = well fitted curve in the direction sought with a large enough effect; inconclusive = small, poorly fitted or top-dose-only effect, or another doubt; inactive = no such curve, though single readings can be large; an effect the other way counts as inactive or inconclusive.

Biological target: ATP-dependent 6-phosphofructokinase (Trypanosoma brucei brucei) (UniProt O15648)
Sequence (O15648 whole entry, looked up): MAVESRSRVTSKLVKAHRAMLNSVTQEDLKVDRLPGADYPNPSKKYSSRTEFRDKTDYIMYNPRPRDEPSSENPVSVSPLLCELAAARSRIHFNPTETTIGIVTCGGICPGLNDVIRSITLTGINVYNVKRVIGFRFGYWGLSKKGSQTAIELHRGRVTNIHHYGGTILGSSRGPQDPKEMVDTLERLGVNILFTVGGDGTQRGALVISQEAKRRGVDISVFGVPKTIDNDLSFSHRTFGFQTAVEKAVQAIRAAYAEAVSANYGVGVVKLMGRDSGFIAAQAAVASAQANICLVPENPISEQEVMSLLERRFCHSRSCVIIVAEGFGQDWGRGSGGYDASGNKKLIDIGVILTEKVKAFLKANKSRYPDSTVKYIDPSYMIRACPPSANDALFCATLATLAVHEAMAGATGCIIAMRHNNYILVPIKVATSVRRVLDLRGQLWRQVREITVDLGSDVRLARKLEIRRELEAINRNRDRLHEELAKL
Assay: qHTS Assay to Find Inhibitors of T. brucei phosphofructokinase: hit validation (AID 492961); also: % is scaled to controls: 0 for no effect and ±100 for the full control effect
Conditions: T. brucei PFK, ADP-Glo luminescence; series mostly up to 51.4 µM; activity change, negative = inhibition: at the top concentration
Method in brief: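 Luminescence from ADP-Glo reports ADP generated as T. brucei PFK (1.25 nM) phosphorylates 0.5 mM fructose-6-phosphate using 0.1 mM ATP. Reactions ran 45 min at room temperature, pH 8.0.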

Compound | activity change, negative = inhibition
NP(N)(=O)NC(=O)c1ccc(F)cc1 | 1% (inactive)
CC(C)NCC(O)c1ccccc1Cl (configuration not stated) | -1.08% (inactive)
OCCOc1ccccc1 | -1.99% (inactive)
c1ccc2c(c1)Nc1ccccc1S2 | -6.14% (inactive)
CC(C)(N)Cc1ccc(Cl)cc1 | -8.96% (inactive)
C[C@]12C/C(=C/O)C(=O)C[C@@H]1CC[C@@H]1[C@@H]2CC[C@@]2(C)[C@H]1CC[C@]2(C)O | -3.79% (inactive)
Oc1ccccc1-c1ccccc1 | -0.492% (inactive)

Test system: not listed separately
Assay: Inducers of the Endoplasmic Reticulum Stress Response (ERSR) in human glioma: Validation (AID 504836); also: 0% is about no effect
Conditions: human glioma cells, ER stress response reporter; series mostly up to 38.3 µM; activation: at the top concentration
Method in brief: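 Stably transfected U87-MG glioma cells carrying a GRP78-based luciferase sensor; 16 h compound incubation. Luminescence end-point read 10 min after Bright-Glo addition at room temperature.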

Compound | activation
Nc1nc(N)c2nc(-c3ccccc3)c(N)nc2n1 | -5.93% (inactive)
Clc1ccc2c(c1)C(N1CCNCC1)=Nc1ccccc1O2 | -1.17% (inactive)
CN(Cc1cnc2nc(N)nc(N)c2n1)c1ccc(C(=O)N[C@@H](CCC(=O)O)C(=O)O)cc1 | -1.01% (inactive)
Cc1cnc(C(=O)NCCc2ccc(S(=O)(=O)NC(=O)NC3CCCCC3)cc2)cn1 | -3.64% (inactive)
CC(C)NCC(O)COc1ccc(CCOCC2CC2)cc1 (configuration not stated) | -0.458% (inactive)
O=C(O)COCCN1CCN(C(c2ccccc2)c2ccc(Cl)cc2)CC1 (configuration not stated) | 1.45% (inactive)
O=c1[nH]cc(F)c(=O)[nH]1 | -4.66% (inactive)
CC(=O)O[C@]1(C(C)=O)CC[C@H]2[C@@H]3C=C(Cl)C4=CC(=O)[C@@H]5C[C@@H]5[C@]4(C)[C@H]3CC[C@@]21C | -1.98% (inactive)
C[C@](N)(Cc1ccc(O)c(O)c1)C(=O)O | -3.3% (inactive)
COc1cc2c(c(OC)c1OC)-c1ccc(OC)c(=O)cc1[C@@H](NC(C)=O)CC2 | -5.28% (inactive)
O=C(C1CCCCC1)N1CC(=O)N2CCc3ccccc3C2C1 (configuration not stated) | -2.96% (inactive)
Cc1cn([C@H]2C[C@H](N=[N+]=[N-])[C@@H](CO)O2)c(=O)[nH]c1=O | -0.344% (inactive)
CCN(CC)CCOC(=O)C1(C2CCCCC2)CCCCC1 | -1.2% (inactive)
CN(C)CC[C@@H](c1ccc(Br)cc1)c1ccccn1 | -4% (inactive)
O=C(c1ccccc1)c1ccc2n1CCC2C(=O)O (configuration not stated) | -0.837% (inactive)
CCOC(=O)C1=C(C)NC(C)=C(C(=O)OC)C1c1cccc(Cl)c1Cl (configuration not stated) | 0.412% (inactive)
CCCNC(=O)NS(=O)(=O)c1ccc(Cl)cc1 | -3.76% (inactive)
Cc1ccccc1N1C(=O)c2cc(S(N)(=O)=O)c(Cl)cc2NC1C (configuration not stated) | -3.24% (inactive)
CN(C)[C@@H]1C(=O)C(C(N)=O)=C(O)[C@@]2(O)C(=O)C3=C(O)c4c(O)ccc(Cl)c4[C@@H](O)[C@H]3C[C@@H]12 | -0.308% (inactive)
CC(C)(C(=O)O)c1ccc(C(O)CCCN2CCC(C(O)(c3ccccc3)c3ccccc3)CC2)cc1 (configuration not stated) | -0.403% (inactive)
CC(=O)Nc1nnc(S(N)(=O)=O)s1 | -2.47% (inactive)
CN(C)C(=O)C(CCN1CCC(O)(c2ccc(Cl)cc2)CC1)(c1ccccc1)c1ccccc1 | -6.67% (inactive)
COc1cc2nc(N3CCN(C(=O)c4ccco4)CC3)nc(N)c2cc1OC | -0.623% (inactive)
CC(=O)N[C@@H](CS)C(=O)O | -1.17% (inactive)
CC(C(=O)O)c1cccc(C(=O)c2ccccc2)c1 (configuration not stated) | -1.11% (inactive)
CC(=O)CCCCn1c(=O)c2c(ncn2C)n(C)c1=O | -0.786% (inactive)
CNCCC(Oc1ccc(C(F)(F)F)cc1)c1ccccc1 (configuration not stated) | -4.32% (inactive)
CN1CCC(=C2c3ccccc3C=Cc3ccccc32)CC1 | 2.52% (inactive)
Cc1oncc1C(=O)Nc1ccc(C(F)(F)F)cc1 | -2.62% (inactive)
CN(C)CCOC(C)(c1ccccc1)c1ccccn1 (configuration not stated) | -1.27% (inactive)

Biological target: Ubiquitin carboxyl-terminal hydrolase 1 (Homo sapiens) (UniProt O94782)
Sequence (O94782 whole entry, looked up): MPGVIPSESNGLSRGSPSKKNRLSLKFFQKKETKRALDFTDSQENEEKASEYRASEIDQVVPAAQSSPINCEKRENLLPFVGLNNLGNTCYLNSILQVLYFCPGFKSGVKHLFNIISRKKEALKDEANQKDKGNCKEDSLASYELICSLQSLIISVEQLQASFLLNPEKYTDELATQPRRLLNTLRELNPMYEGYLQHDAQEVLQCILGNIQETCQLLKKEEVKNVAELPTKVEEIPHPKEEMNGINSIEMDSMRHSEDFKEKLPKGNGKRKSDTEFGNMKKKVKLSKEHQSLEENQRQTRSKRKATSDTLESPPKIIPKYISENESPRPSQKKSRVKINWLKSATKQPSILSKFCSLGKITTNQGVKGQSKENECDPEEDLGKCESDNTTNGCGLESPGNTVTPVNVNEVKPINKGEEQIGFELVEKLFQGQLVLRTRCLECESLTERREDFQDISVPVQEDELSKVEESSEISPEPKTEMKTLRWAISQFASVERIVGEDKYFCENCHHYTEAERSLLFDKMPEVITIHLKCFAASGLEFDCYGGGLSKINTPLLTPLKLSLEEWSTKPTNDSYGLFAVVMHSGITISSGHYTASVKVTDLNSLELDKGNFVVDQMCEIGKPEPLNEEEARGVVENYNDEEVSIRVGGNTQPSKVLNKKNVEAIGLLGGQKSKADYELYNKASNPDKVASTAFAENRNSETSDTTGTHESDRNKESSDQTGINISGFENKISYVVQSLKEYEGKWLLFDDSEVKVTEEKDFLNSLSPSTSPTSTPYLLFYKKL
Assay: Inhibitors of USP1/UAF1: Pilot qHTS (AID 504865);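 also: rhodamine fluorescence freed from ubiquitin-rhodamine substrate followed over time; top concentration of the series differs between compounds; % is scaled to controls: 0 for no effect and ±100 for the full control effect; nearly all actives have a fitted effect of over 35% in size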
Conditions: purified USP1/UAF1, Ub-rhodamine cleavage fluorescence; series mostly up to 114 µM; activity change, negative = inhibition: at the top concentration
Method in brief: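 Kinetic fluorescence assay: 1nM USP1/UAF1, 15 min compound preincubation, then 150nM Ub-Rho; 480/540 nm.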

Compound | activity change, negative = inhibition | Potency
NP(N)(=O)NC(=O)c1ccc(F)cc1 | -3.45% (inactive) | –
COc1cc2c(c(OC)c1OC)-c1ccc(OC)c(=O)cc1[C@@H](NC(C)=O)CC2 | – | inactive
CC(C)NCC(O)c1ccccc1Cl (configuration not stated) | -2.59% (inactive) | –
OCCOc1ccccc1 | -14.1% (inactive) | –
CC(C)(N)Cc1ccc(Cl)cc1 | -7.06% (inactive) | –
C[C@]12C/C(=C/O)C(=O)C[C@@H]1CC[C@@H]1[C@@H]2CC[C@@]2(C)[C@H]1CC[C@]2(C)O | -9.77% (inactive) | –
Oc1ccccc1-c1ccccc1 | -4.53% (inactive) | –

Biological target: Estrogen receptor (Homo sapiens) (UniProt P03372)
Sequence (P03372 whole entry, looked up): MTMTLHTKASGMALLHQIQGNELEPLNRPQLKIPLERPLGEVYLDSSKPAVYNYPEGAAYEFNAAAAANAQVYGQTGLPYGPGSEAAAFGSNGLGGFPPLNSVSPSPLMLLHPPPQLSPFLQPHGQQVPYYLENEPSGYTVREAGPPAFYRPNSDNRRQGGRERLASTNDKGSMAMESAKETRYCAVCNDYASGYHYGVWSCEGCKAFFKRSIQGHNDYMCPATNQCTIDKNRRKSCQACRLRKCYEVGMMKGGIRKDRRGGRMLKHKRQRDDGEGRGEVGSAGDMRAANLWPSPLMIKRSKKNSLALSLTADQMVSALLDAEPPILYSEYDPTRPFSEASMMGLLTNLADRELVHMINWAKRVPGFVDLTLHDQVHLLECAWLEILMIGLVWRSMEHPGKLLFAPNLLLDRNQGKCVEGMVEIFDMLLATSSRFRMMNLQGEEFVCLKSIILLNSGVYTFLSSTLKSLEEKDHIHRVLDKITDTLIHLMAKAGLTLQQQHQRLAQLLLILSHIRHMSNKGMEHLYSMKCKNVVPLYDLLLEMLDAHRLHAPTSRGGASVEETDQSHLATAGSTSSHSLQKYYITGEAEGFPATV
Assay: qHTS assay for small molecule antagonists of estrogen receptor alpha signaling (AID 588513; active = well fitted curve in the direction sought with a large enough effect in the signal ratio, with a control signal flat, not every such curve was filed as active; the % refers to the signal ratio; also: % is scaled to controls: 0 for no effect and ±100 for the full control effect)
Conditions: ER-alpha-UAS-bla HEK293, beta-lactamase ratio, antagonist mode; series mostly up to 76.9 µM; activity, negative = inhibition: at the top concentration
Excerpt: NIH Chemical Genomics Center [NCGC]
U.S. Environmental Protection Agency [EPA]
National Institutes of Environmental Health Sciences [NIEHS]
National Toxicology Program [NTP]
Estrogen receptor alpha (ER-alpha) is an important member of nuclear hormone receptors. ER-alpha plays important role in breast cancer as well as in other women's health issues. The majority of breast cancers is estrogen receptor (ER) positive and depends on estrogen for growth. There is also growing concern for some of environmental chemicals which may contribute the increasing the incidence of breast cancer. Therefore, it is important to understand the effect of environmental chemicals in ER-alpha signaling pathway.
NCGC Assay Protocol Summary
Using a beta-lactamase reporter-gene under control of the ER response element, a cell-based assay [ER-alpha-UAS-bla GripTiteTM cell-Based Assay from Invitrogen] was used to measure ER-alpha signaling pathway in antagonist mode. ER-alpha-UAS-bla-GripTite HEK 293 cells were used with assay medium containing 2% charcoal/dextran treated FBS, 0.1 mM NEAA and 1 mM sodium pyruvate. Cells were cultured in this assay medium overnight in the flasks before the assay. The assay was performed in clear bottom black Greiner 1536-well plates. 17-beta-estradiol was used as a positive control in the screen. Library compounds were measured for their ability to inhibit the reporter gene activity. Compounds were screened in a titration series in 1536-well format. […] Data was normalized relative to 17-beta-estradiol control (0.5nM, 100%), and DMSO only wells (basal, 0%). Concentration-response titration points for each compound were fitted to the Hill equation yielding concentrations of half-maximal inhibition (IC50) and maximal response (efficacy) values.
qHTS protocol for ER-alpha beta-lactamase assay in antagonist mode
[Step] [Parameter] [Value] [Description]
1. Reagent; 5 uL; 5000 cells/well
2. Incubation; 37 C for 4 hrs
- Dose response, Start 38uM, 1:2 dilutions with duplicates
- Two columns with 38 and 19uM (final) concentration.
5. Agonist (Stimulator); 1uL; 17-beta-estradiol at 0.5nM (final) concentration
6. Incubation; 37 C for 18 hrs
7. Detection reagent; 1 uL of CCF4-dye
8. Incubation; RT for 2 hrs
9. Detection; Fluorescence; Envision plate reader or Acumen plate reader

Compound | outcome
COc1cc2c(c(OC)c1OC)-c1ccc(OC)c(=O)cc1[C@@H](NC(C)=O)CC2 | inactive
OCCOc1ccccc1 | inactive
c1ccc2c(c1)Nc1ccccc1S2 | inactive
Oc1ccccc1-c1ccccc1 | inactive

Biological target: Estrogen receptor (Homo sapiens) (UniProt P03372)
Assay: qHTS assay for small molecule agonists of estrogen receptor alpha signaling (AID 588514; calls by dose curve; also: nearly all actives have a fitted effect of over 70% in size; also: potency is read from the fitted curve at half-maximal effect;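 as to activation: 0% = vehicle only and 100% = reference agonist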)
Conditions: ER-alpha-UAS-bla HEK293, beta-lactamase ratio, 18 h; series mostly up to 76.8 µM; activation: at the top concentration
Method in brief: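 ER-alpha-UAS-bla GripTite HEK293 cells, 5000/well in 2% charcoal/dextran-stripped FBS medium, treated with compound titrations 18 h at 37 C. CCF4 beta-lactamase read by fluorescence after 2 h RT; normalised to 20 nM 17-beta-estradiol (100%) and DMSO (0%), Hill fit for EC50 and efficacy.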

Compound | Potency | activation
OCCOc1ccccc1 | inactive | –
c1ccc2c(c1)Nc1ccccc1S2 | – | 12.8% (inactive)
C[C@]12C/C(=C/O)C(=O)C[C@@H]1CC[C@@H]1[C@@H]2CC[C@@]2(C)[C@H]1CC[C@]2(C)O | 562 nM (active) | –
Oc1ccccc1-c1ccccc1 | inactive | –
